Measured values: PubChem BioAssay AID1159580 (chemical genetic matrix, 2015)
Several values for one entry are separate records, joined by “and”; a condition that tells them apart may be missing. Identical values can stand only once. Out of some 5,500 compounds screened, about 2,000 (36%) were called active. About 18% were inconclusive and are not listed. No stated cut-off is given here; in the data, active means normalized growth mostly below about 0.91 (no sharp cut-off); inconclusive means no clear call, values can overlap the other calls; inactive means mostly above about 0.92. The list shows a part of the results.

Assay: chemical genetic growth profiling, strain panel (AID 1159580);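 further: tested at 20 µM; growth read once vehicle control cultures reached saturation at 30 °C; 1 = growth at the plate median or of vehicle wells; lower values mean less growth of the strain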
Details: S. cerevisiae deletion strains, growth OD

Measured: normalized growth

CCOC(=O)OC(C)OC(=O)C1N2C(=O)C(NC(=O)[C@H](N)c3ccccc3)C2SC1(C)C (some centres undefined)
inactive: locus YAL013W, strain DEP1, active compounds read low 0.98 | locus YAL021C, strain ccr4, active compounds read low 0.986 | locus YAL026C, strain drs2, active compounds read low 0.981 | locus YAL030W, strain snc1, active compounds read low 0.98 | locus YBL061C, strain skt5, active compounds read low 0.978 | locus YBR009C, strain hhf1, active compounds read low 0.992 | locus YBR021W, strain FUR4, active compounds read low 1.03 | locus YBR023C, strain chs3, active compounds read low 0.986 | locus YBR171W, strain sec66, active compounds read low 0.968 | locus YBR229C, strain ROT2, active compounds read low 0.961 | locus YBR231C, strain swc5, active compounds read low 0.987 | locus YBR279W, strain paf1, active compounds read low 0.989 | locus YCL011C, strain gbp2, active compounds read low 0.965 | locus YCL016C, strain dcc1, active compounds read low 0.993 | locus YCL029C, strain bik1, active compounds read low 0.988 | locus YCL061C, strain MRC1, active compounds read low 0.998 | locus YCL069W, strain vba3, active compounds read low 0.998 | locus YCR088W, strain abp1, active compounds read low 0.985 | locus YDL005C, strain med2, active compounds read low 0.983 | locus YDL035C, strain GPR1, active compounds read low 0.984 | locus YDL040C, strain nat1, active compounds read low 0.989 | locus YDL074C, strain BRE1, active compounds read low 0.917 | locus YDL101C, strain DUN1, active compounds read low 0.97 | locus YDL134C, strain PPH21, active compounds read low 0.998 | locus YDL185W, strain tfp1, active compounds read low 0.975 | locus YDL192W, strain arf1, active compounds read low 0.985 | locus YDR001C, strain nth1, active compounds read low 0.983 | locus YDR069C, strain doa4, active compounds read low 0.993 | locus YDR101C, strain arx1, active compounds read low 0.962 | locus YDR137W, strain rgp1, active compounds read low 0.994 | locus YDR159W, strain sac3, active compounds read low 1 | locus YDR162C, strain NBP2, active compounds read low 0.989 | locus YDR195W, strain ref2 0.985 | locus YDR297W, strain sur2, active compounds read low 0.977 | locus YDR318W, strain mcm21, active compounds read low 0.992 | locus YDR334W, strain swr1, active compounds read low 0.943 | locus YDR335W, strain msn5, active compounds read low 0.979 | locus YDR388W, active compounds read low 0.991 | locus YDR392W, strain spt3, active compounds read low 0.946 | locus YDR502C, strain sam2, active compounds read low 0.99 | locus YEL003W, strain gim4, active compounds read low 0.98 | locus YEL037C, strain rad23, active compounds read low 0.987 | locus YEL061C, strain CIN8 (second series), active compounds read low 0.984 | locus YEL061C, strain CIN8, active compounds read low 0.976 | locus YER015W, strain faa2, active compounds read low 0.981 | locus YER016W, strain bim1, active compounds read low 0.99 | locus YER110C, active compounds read low 0.982 | locus YER111C, strain swi4, active compounds read low 0.985 | locus YER155C, strain BEM2 (second series), active compounds read low 0.995 | locus YER155C, strain BEM2, active compounds read low 0.992 | locus YER167W, strain BCK2, active compounds read low 0.997 | locus YFR010W, strain ubp6, active compounds read low 0.977 | locus YGL078C, strain dbp3, active compounds read low 0.974 | locus YGL086W, strain mad1, active compounds read low 0.966 | locus YGL167C, strain pmr1, active compounds read low 0.991 | locus YGL173C, strain kem1, active compounds read low 0.975 | locus YGL227W, strain vid30, active compounds read low 0.993 | locus YGL240W, strain doc1, active compounds read low 0.984 | locus YGL248W, strain PDE1, active compounds read low 0.969 | locus YGL253W, strain hxk2, active compounds read low 0.971 | locus YGR135W, strain pre9, active compounds read low 1.04 | locus YGR252W, strain gcn5, active compounds read low 0.945 | locus YHR013C, strain ard1, active compounds read low 0.967 | locus YHR027C, strain rpn1, active compounds read low 0.963 | locus YHR030C, strain SLT2, active compounds read low 0.996 and 1.02 | locus YHR079C, strain IRE1 (second series), active compounds read low 0.993 | locus YHR079C, strain IRE1, active compounds read low 0.98 | locus YHR094C, strain hxt1, active compounds read low 0.984 | locus YHR129C, strain ARP1, active compounds read low 0.993 | locus YHR142W, strain chs7, active compounds read low 0.954 | locus YHR200W, strain rpn10, active compounds read low 0.997 | locus YIL066C, strain RNR3, active compounds read low 0.944 | locus YIL073C, strain SPO22, active compounds read low 0.966 | locus YIL125W, strain kgd1, active compounds read low 0.995 | locus YIR030C, strain dcg1, active compounds read low 0.986 | locus YJL092W, strain hpr5, active compounds read low 0.994 | locus YJL095W, strain BCK1 (second series), active compounds read low 0.994 | locus YJL095W, strain BCK1, active compounds read low 0.949 and 0.988 | locus YJL115W, strain asf1, active compounds read low 0.974 | locus YJL129C, strain trk1, active compounds read low 1.01 | locus YJL134W, strain LCB3, active compounds read low 0.992 | locus YJL154C, strain vps35, active compounds read low 0.989 | locus YJL164C, strain tpk1, active compounds read low 0.975 | locus YJL166W, strain qcr8, active compounds read low 0.971 | locus YJL168C, strain set2, active compounds read low 0.984 | locus YJL187C, strain SWE1 (second series), active compounds read low 0.935 | locus YJL187C, strain SWE1, active compounds read low 0.989 | locus YJR043C, strain POL32, active compounds read low 0.98 | locus YJR066W, strain TOR1, active compounds read low 0.966
